Test results published in PubChem BioAssay AID1159580 (chemical genetic matrix, 2015).
The whole screen tested about 5,500 compounds, of which about 2,000 (36%) were called active. About 18% were inconclusive and are not listed. Rule as the data show it: active = normalized growth mostly below about 0.91 (no sharp cut-off); inconclusive = no clear call, values can overlap the other calls; inactive = mostly above about 0.92. Some of the results follow.

Assay: chemical genetic growth profiling, strain panel (AID 1159580);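 also: tested at 20 µM; growth read once vehicle control cultures reached saturation at 30 °C; 1 = growth at the plate median or of vehicle wells; lower values mean less growth of the strain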
Conditions: growth OD
[1] = S. cerevisiae deletion strains, locus YAL013W, strain DEP1, active compounds read low
[2] = S. cerevisiae deletion strains, locus YBR229C, strain ROT2, active compounds read low
[3] = S. cerevisiae deletion strains, locus YDL101C, strain DUN1, active compounds read low
[4] = S. cerevisiae deletion strains, locus YDR150W, strain NUM1, active compounds read low
[5] = S. cerevisiae deletion strains, locus YEL061C, strain CIN8, active compounds read low
[6] = S. cerevisiae deletion strains, locus YGR078C, strain PAC10, active compounds read low
[7] = S. cerevisiae deletion strains, locus YHR030C, strain SLT2, active compounds read low
[8] = S. cerevisiae deletion strains, locus YHR087W, strain rtc3, active compounds read low
[9] = S. cerevisiae deletion strains, locus YJL187C, strain SWE1, active compounds read low
[10] = S. cerevisiae deletion strains, locus YJR043C, strain POL32, active compounds read low
[11] = S. cerevisiae deletion strains, locus YJR075W, strain HOC1, active compounds read low
[12] = S. cerevisiae deletion strains, locus YLR039C, strain RIC1, active compounds read low
[13] = S. cerevisiae deletion strains, locus YLR058C, strain SHM2 (second series), active compounds read low
[14] = S. cerevisiae deletion strains, locus YLR085C, strain ARP6, active compounds read low
[15] = S. cerevisiae deletion strains, locus YLR262C, strain YPT6, active compounds read low
[16] = S. cerevisiae deletion strains, locus YML094W, strain GIM5, active compounds read low
[17] = S. cerevisiae deletion strains, locus YMR219W, strain ESC1, active compounds read low
[18] = S. cerevisiae deletion strains, locus YMR263W, strain SAP30, active compounds read low
[19] = S. cerevisiae deletion strains, locus YMR307W, strain GAS1, active compounds read low
[20] = S. cerevisiae deletion strains, locus YNL153C, strain GIM3, active compounds read low
[21] = S. cerevisiae deletion strains, locus YNL298W, strain CLA4 (second series), active compounds read low
[22] = S. cerevisiae deletion strains, locus YNL322C, strain KRE1, active compounds read low
[23] = S. cerevisiae deletion strains, locus YNR030W, strain Alg12, active compounds read low
[24] = S. cerevisiae deletion strains, locus YPL055C, strain LGE1, active compounds read low
[25] = S. cerevisiae deletion strains, locus YPL241C, strain CIN2, active compounds read low
[26] = S. cerevisiae deletion strains, locus YPR135W, strain CTF4, active compounds read low

Measured: normalized growth

CCc1cccc(C)c1NC(=O)CC(C)(C)CC(=O)O
inactive: [1] 0.988 | [2] 0.994 | [3] 1.02 | [4] 0.981 | [5] 0.992 | [6] 0.99 | S. cerevisiae deletion strains, locus YGR229C, strain SMI1, active compounds read low 0.992 | [7] 0.989 | [8] 1.01 | [9] 0.996 | [10] 0.995 | [11] 1.01 | S. cerevisiae deletion strains, locus YKL190W, strain CNB1, active compounds read low 0.987 | [12] 1.03 | [13] 0.996 | [14] 0.966 | [15] 1.02 | [16] 1.06 | [17] 0.996 | [18] 0.967 | [19] 0.983 | [20] 1.01 | [21] 1.01 | [22] 0.992 | [23] 1 | [24] 1.02 | [25] 1.01 | [26] 1.06

O=C(Nc1cc(C(F)(F)F)cc(C(F)(F)F)c1)C(Cl)(Cl)Cl
inactive: S. cerevisiae deletion strains, locus YAR019C, strain CDC15, active compounds read low 0.964 | S. cerevisiae deletion strains, locus YBL105C, strain PKC1, active compounds read low 0.958 | S. cerevisiae deletion strains, locus YBR135W, strain CKS1, active compounds read low 0.962 | S. cerevisiae deletion strains, locus YBR136W, strain MEC1, active compounds read low 0.965 | S. cerevisiae deletion strains, locus YBR160W, strain CDC28, active compounds read low 0.969 | S. cerevisiae deletion strains, locus YDL017W, strain CDC7, active compounds read low 0.959 | S. cerevisiae deletion strains, locus YDL028C, strain MPS1, active compounds read low 0.966 | [3] 0.97 | S. cerevisiae deletion strains, locus YDL108W, strain KIN28, active compounds read low 0.957 | S. cerevisiae deletion strains, locus YDL132W, strain cdc53, active compounds read low 0.955 | S. cerevisiae deletion strains, locus YDL214C, strain PRR2, active compounds read low 0.919 | S. cerevisiae deletion strains, locus YDR052C, strain DBF4, active compounds read low 0.964 | S. cerevisiae deletion strains, locus YDR054C, strain cdc34, active compounds read low 0.948 | S. cerevisiae deletion strains, locus YDR226W, strain ADK1, active compounds read low 0.959 | S. cerevisiae deletion strains, locus YDR477W, strain SNF1, active compounds read low 0.921 | S. cerevisiae deletion strains, locus YER123W, strain YCK3, active compounds read low 0.878 | S. cerevisiae deletion strains, locus YER133W, strain GLC7, active compounds read low 0.918 | S. cerevisiae deletion strains, locus YFL009W, strain cdc4, active compounds read low 0.951 | S. cerevisiae deletion strains, locus YFL029C, strain CAK1, active compounds read low 0.962 | S. cerevisiae deletion strains, locus YFR003C, strain YPI1, active compounds read low 0.955 | S. cerevisiae deletion strains, locus YFR019W, strain FAB1, active compounds read low 0.957 | S. cerevisiae deletion strains, locus YFR028C, strain CDC14, active compounds read low 0.962 | S. cerevisiae deletion strains, locus YGR040W, strain KSS1, active compounds read low 0.929 | S. cerevisiae deletion strains, locus YGR052W, strain FMP48, active compounds read low 0.911 | S. cerevisiae deletion strains, locus YGR092W, strain DBF2, active compounds read low 0.879 | S. cerevisiae deletion strains, locus YHR079C, strain IRE1, active compounds read low 0.843 | S. cerevisiae deletion strains, locus YHR082C, strain KSP1, active compounds read low 0.932 | S. cerevisiae deletion strains, locus YHR205W, strain SCH9, active compounds read low 0.815 | S. cerevisiae deletion strains, locus YIL147C, strain SLN1, active compounds read low 0.96 | S. cerevisiae deletion strains, locus YJL095W, strain BCK1, active compounds read low 0.828 | S. cerevisiae deletion strains, locus YJL128C, strain PBS2, active compounds read low 0.883 | S. cerevisiae deletion strains, locus YJL157C, strain FAR1, active compounds read low 0.932 | S. cerevisiae deletion strains, locus YJR016C, strain ILV3, active compounds read low 0.956 | S. cerevisiae deletion strains, locus YJR066W, strain TOR1 (second series), active compounds read low 0.947 | S. cerevisiae deletion strains, locus YJR066W, strain TOR1, active compounds read low 0.955 | S. cerevisiae deletion strains, locus YKL048C, strain ELM1, active compounds read low 0.931 | S. cerevisiae deletion strains, locus YKL067W, strain YNK1, active compounds read low 0.932 | S. cerevisiae deletion strains, locus YKL101W, strain HSL1, active compounds read low 0.918 | S. cerevisiae deletion strains, locus YKL193C, strain SDS22, active compounds read low 0.95 | S. cerevisiae deletion strains, locus YKL203C, strain TOR2, active compounds read low 0.969 | S. cerevisiae deletion strains, locus YLR133W, strain CKI1, active compounds read low 0.934 | S. cerevisiae deletion strains, locus YLR403W, strain SFP1, active compounds read low 0.916 | S. cerevisiae deletion strains, locus YML070W, strain DAK1, active compounds read low 0.891 | S. cerevisiae deletion strains, locus YMR001C, strain CDC5, active compounds read low 0.963 | S. cerevisiae deletion strains, locus YMR205C, strain PFK2 (second series), active compounds read low 0.926 | S. cerevisiae deletion strains, locus YMR277W, strain FCP1, active compounds read low 0.956 | S. cerevisiae deletion strains, locus YNL006W, strain LST8, active compounds read low 0.974 | S. cerevisiae deletion strains, locus YNL020C, strain ARK1, active compounds read low 0.92 | S. cerevisiae deletion strains, locus YNL161W, strain CBK1, active compounds read low 0.957 | S. cerevisiae deletion strains, locus YNL183C, strain NPR1, active compounds read low 0.913 | S. cerevisiae deletion strains, locus YNL207W, strain RIO2, active compounds read low 0.955 | S. cerevisiae deletion strains, locus YNL222W, strain SSU72, active compounds read low 0.967 | S. cerevisiae deletion strains, locus YNL307C, strain MCK1 (second series), active compounds read low 0.869 | S. cerevisiae deletion strains, locus YOL078W, strain AVO1, active compounds read low 0.961 | S. cerevisiae deletion strains, locus YOL136C, strain PFK27, active compounds read low 0.89 | S. cerevisiae deletion strains, locus YOR061W, strain CKA2, active compounds read low 0.96 | S. cerevisiae deletion strains, locus YOR119C, strain RIO1, active compounds read low 1 | S. cerevisiae deletion strains, locus YOR231W, strain MKK1, active compounds read low 0.896 | S. cerevisiae deletion strains, locus YOR329C, strain SCD5, active compounds read low 0.959 | S. cerevisiae deletion strains, locus YPL031C, strain PHO85, active compounds read low 0.904 | S. cerevisiae deletion strains, locus YPL153C, strain RAD53, active compounds read low 0.889 | S. cerevisiae deletion strains, locus YPL204W, strain HRR25, active compounds read low 0.879 | S. cerevisiae deletion strains, locus YPL209C, strain IPL1, active compounds read low 0.964 | S. cerevisiae deletion strains, locus YPR025C, strain CCL1, active compounds read low 0.969 | S. cerevisiae deletion strains, locus YPR106W, strain ISR1, active compounds read low 0.958 | S. cerevisiae deletion strains, locus YPR111W, strain DBF20, active compounds read low 0.941 | S. cerevisiae deletion strains, strain NNK1, active compounds read low 0.96 | S. cerevisiae deletion strains, strain TSCII, active compounds read low 0.957
active: [7] 0.829 | S. cerevisiae deletion strains, locus YLR113W, strain HOG1, active compounds read low 0.853 | S. cerevisiae deletion strains, locus YPL256C, strain CLN2, active compounds read low 0.77

CCOC(=O)C(O)(c1ccc(N)c(C)c1)C(F)(F)F (configuration not stated)
inactive: [1] 0.995 | [2] 1 | [3] 0.996 | [4] 0.928 | [5] 0.988 | [6] 0.992 | [7] 0.953 | [8] 1.02 | [9] 1 | [10] 0.925 | [11] 0.991 | [12] 0.988 | [13] 1.01 | [14] 0.996 | [15] 1.02 | [16] 0.991 | [17] 0.982 | [18] 0.999 | [19] 0.946 | S. cerevisiae deletion strains, locus YNL128W, strain TEP1, active compounds read low 1.01 | [20] 0.993 | [21] 1 | [22] 1 | [23] 1.01 | [24] 0.935 | [25] 0.996 | [26] 0.982 | S. cerevisiae strains, strain wild type, active compounds read low 0.981
